Source: PubChem BioAssay AID1671190 (National Center for Advancing Translational Sciences (NCATS), 2021)
The campaign covered roughly 580,000 compounds. About 6,100 (1.1%) were called active. Another 15% or so got no clear call; they are omitted. What follows is part of a selection rich in actives, with near analogues and random picks from the rest. Unmarked numbers belong to inactive results. The call rests on the fitted dose curve; in most records, active means well fitted inhibition curve with a large enough effect; inconclusive means small, poorly fitted or top-dose-only effect, or another doubt; inactive means no such curve, though single readings can be large or run the other way.

biological target: Polyunsaturated fatty acid lipoxygenase ALOX12 (Homo sapiens) (UniProt P18054); experiment: Primary qHTS assay for inhibitors of human arachidonate 12S-lipoxygenase (ALOX12): Round 2; conditions: purified 12hLO, xylenol orange hydroperoxide absorbance; series mostly up to 108 µM; activity change, negative = inhibition: at the top concentration
In short: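 Purified human 12hLO (150 nM final) in 25 mM Hepes, 0.01% Triton X-100, pH 7.0 was preincubated 15 min at room temperature with compound. Then 40 uM arachidonic acid was added, 30 min. Hydroperoxide was read by Fe-XO absorbance ratio 573/405 nm.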
On the % scale 0 is the no-effect control and ±100 the full control effect; potency means the concentration at half of the fitted maximal effect.

Chain of Polyunsaturated fatty acid lipoxygenase ALOX12 (Homo sapiens) (P18054 whole entry, looked up): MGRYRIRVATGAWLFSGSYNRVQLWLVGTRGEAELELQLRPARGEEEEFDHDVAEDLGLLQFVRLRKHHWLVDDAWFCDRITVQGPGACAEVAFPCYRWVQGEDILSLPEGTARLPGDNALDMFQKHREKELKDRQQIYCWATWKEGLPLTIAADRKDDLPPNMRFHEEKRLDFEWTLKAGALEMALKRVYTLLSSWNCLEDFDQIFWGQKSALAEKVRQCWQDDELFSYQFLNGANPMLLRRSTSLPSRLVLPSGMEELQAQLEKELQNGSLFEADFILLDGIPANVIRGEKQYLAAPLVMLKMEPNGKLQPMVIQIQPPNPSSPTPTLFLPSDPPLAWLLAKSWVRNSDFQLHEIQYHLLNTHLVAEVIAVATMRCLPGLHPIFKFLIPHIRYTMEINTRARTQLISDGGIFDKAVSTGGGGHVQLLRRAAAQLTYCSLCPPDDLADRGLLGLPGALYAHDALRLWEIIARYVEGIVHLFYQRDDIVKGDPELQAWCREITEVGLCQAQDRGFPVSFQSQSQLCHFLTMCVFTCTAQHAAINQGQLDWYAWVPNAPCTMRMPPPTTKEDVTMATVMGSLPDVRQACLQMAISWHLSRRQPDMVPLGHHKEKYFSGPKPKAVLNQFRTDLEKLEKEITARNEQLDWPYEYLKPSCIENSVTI

| Structure (SMILES) | activity change, negative = inhibition | Potency |
| --- | --- | --- |
| N#CC1=C(N)OC2=C(C(=O)CC(c3ccccc3)C2)C1c1cccs1 (stereo unspecified) | – | 11.2 µM (active) |
| COCCNC(=O)COc1ccc2c(C)c(Cc3ccccc3)c(=O)oc2c1C | -38.9% | – |
| O=C1NC(=O)C(=Cc2cccc(C(F)(F)F)c2)S1 | -31.5% [at 57.4 µM] | – |
| O=C(Nc1cccc(Cl)c1)c1csnn1 | -56.4% | – |
| O=C(NNC(=O)C1(c2ccc(Br)cc2)CCCC1)c1ccccc1 | -11.9% | – |
| O=C(CCC1CCCCC1)NC(N1CCCCC1)(C(F)(F)F)C(F)(F)F | 0% | – |
| CCc1ccc(C(=O)Nc2ccccc2C#N)s1 | -101% | – |
| Cc1ccc(CN2CCN(C(=O)CCC[C@H]3NC[C@@H]4C[C@H]3CN(Cc3ccccc3)C4)CC2)cc1 | -13.9% | – |
| Cc1nonc1OCCNC1CCC2(CCNCC2)CC1 | -26.4% | – |
| O=C(O)c1ccc(S(=O)(=O)Nc2cc(F)ccc2OCC(F)(F)F)cc1 | -0.0528% | – |
| COc1ccc(NC(=O)c2nn(C)c(=O)c3ccccc23)cc1OC(F)F | 11.9% | – |
| CCCCNC(=O)C(C#N)c1nc2ccccc2nc1N1CCN(C(=O)OCC)CC1 (stereo unspecified) | -11.5% | – |
| CCCc1nc2c(-c3ccc(Cl)cc3)c(C)[nH]n2c(=O)c1Cl | -11.8% | – |
| FC(F)(F)c1ccccc1-c1cc(NCc2ccccc2)ncn1 | – | 15.8 µM (active) |
| c1ccc(-c2noc(-c3ccco3)n2)cc1 | 1.51% | – |
| Cc1cnc(C)n1CCN | 43.7% | – |
| O=C(NCc1ccc(Cl)c(Cl)c1)C1CCN(c2ncnc3nc[nH]c23)CC1 | -1.44% | – |
| Cc1nn(-c2ccc(C(C)C)cc2)c(C)c1[C@@H]1C=C[C@@H](NC(=O)Nc2ccccc2)C1 | 35% [at 176 µM] | – |
| CN1C(=O)c2ccc(NC(=O)C(F)(F)C(F)(F)C(F)(F)F)cc2C1=O | 16.5% | – |
| CC(=O)NC1(C)CCN(Cc2cnc(-c3ccc4c(ccn4C)c3)s2)CC1 | – | 39.8 µM (active) |
| O=C(c1ccc2ncccc2c1)N1CCC2(CC1)NCCc1c2[nH]c2ccccc12 | 30.9% | – |
| Cc1ccsc1C(=O)NC1CCN(c2cnn(Cc3ccccc3)c(=O)c2)CC1 | 20.5% | – |

| Structure (SMILES) | activity change, negative = inhibition | Potency |
| --- | --- | --- |
| COc1ccc(CCC(=O)N2CCCCCCNC(=O)[C@@H]3CCCC[C@@H]32)cc1 | 14.2% | – |
| CC(C)(C)c1ccc(/C=N/NC(=O)c2ccccc2)cc1 | 27.4% | – |
| O=C(/C=C/c1ccc(Cl)c([N+](=O)[O-])c1)c1cccnc1 | – | 17.8 µM (active) |
| CCOC(=O)c1cn[nH]c1S(=O)(=O)N1CCCC(C)C1 (stereo unspecified) | – | 11.2 µM (active) |
| Cc1ccc(S(=O)(=O)C(C#N)c2nc3ccccc3nc2N2CCCC2)cc1C (stereo unspecified) | 0.581% | – |
| CCCCC(=O)Nc1ccccc1C(C)CC (stereo unspecified) | 2.54% | – |
| C=CCn1c(-n2nc(CC)cc2CC)nc2c1c(=O)n(C)c(=O)n2C | -0.9% | – |
| N#CCCN1CCC(c2ccccc2)C1 (stereo unspecified) | -9.5% | – |
| CC(C)Cn1nc(C(=O)OCC(=O)Nc2ccc(OC(F)(F)F)cc2)c2ccccc2c1=O | 3.44% | – |
| CC(NS(=O)(=O)c1ccc(F)cc1Cl)C(=O)N1CCCC1 (stereo unspecified) | 1.67% | – |
| CCCCCCCC[n+]1cccc(C(=O)N2c3c(nc(N)[nH]c3=O)NC(C)C2C)c1 (stereo unspecified) | – | 44.7 µM (active) |
| O=S(=O)(NCCc1nnc2ccc(SCc3ccc(Cl)cc3Cl)nn12)c1ccccc1 | -19.8% | – |
| CCCCn1nc(C(=O)Nc2cc(Cl)ccc2C)c2ccccc2c1=O | 3.35% | – |
| COc1cc(C(=S)NCc2ccccc2)cc(Br)c1O | – | 39.8 µM (active) |
| CC(C)(C)c1ccc2c(c1)OCCOCCOCCOc1ccc(C(C)(C)C)cc1OCCOCCOCCO2 | -22.8% | – |
| Cc1cc2nc(-c3ccccc3)c(-c3ccccc3)nc2cc1C | -2.87% | – |
| CSc1ccccc1N=Cc1ccc(Cl)c(Cl)c1 | 3.85% | – |
| C=CCOc1cccc(C2C(C(=O)c3ccc(C)o3)=C(O)C(=O)N2c2nnc(C)s2)c1 (stereo unspecified) | – | 39.8 µM (active) |
| O=[N+]([O-])/C=C/c1ccc2c(ccn2Cc2ccccc2)c1 | -11.5% | – |
| Cc1nc2nc(NCc3cc(F)cc(F)c3)[nH]n2c(=O)c1C | 3.05% | – |
| CN(C)C(=O)c1cccnc1OC1CCN(C(=O)Nc2cc(F)cc(F)c2)C1 (stereo unspecified) | -0.265% | – |
| Clc1ccccc1CSc1nnc(-c2ccco2)c(-c2ccco2)n1 | – | 3.55 µM (active) |

| Structure (SMILES) | activity change, negative = inhibition | Potency |
| --- | --- | --- |
| C/C(=N\NC(=S)NC1CCCCC1)c1ccc(C)o1 | – | 5.01 µM (active) |
| CCc1cccc(NC(=O)CC(C)C)c1 | 12.8% | – |
| CCC(Oc1ccc(Br)cc1)C(=O)O (stereo unspecified) | -20.7% | – |
| CNC(NC(=O)c1ccc(C)cc1)C(Cl)(Cl)Cl (stereo unspecified) | 3.19% | – |
| CC(C)c1ccc(NC(=O)c2ccc3c(Cl)c4c(nc3c2)CCCC4)cc1 | -5.67% | – |
| C=CCNC(=S)/N=c1/ccccn1Cc1ccccc1 | – | 44.7 µM (active) |
| CCOc1ccc(C(=O)NCc2n[nH]c(=O)c3ccccc23)cc1OCC | 10.8% | – |
| CC(C)(C)c1ccc(/C=C/C(=O)NC2CCS(=O)(=O)C2)cc1 (stereo unspecified) | -1.56% | – |
| Cn1cc(C(=O)N2CCC(C(N)=O)CC2)c2ccccc21 | -6.34% | – |
| CC[n+]1c(C)n(-c2ccccc2)c2ccc(NC(C)=O)cc21 | – | 39.8 µM (active) |
| CC1CCCC(NC(=O)c2c(F)cccc2F)C1C (stereo unspecified) | 5.84% | – |
| O=C(CCC1NC(=O)c2ccccc2NC1=O)NC1CCCCCC1 (stereo unspecified) | -0.849% | – |
| Cc1ccc(NC(=O)c2c(NC(=O)CCC(=O)O)sc3c2CCCCC3)cc1 | – | 20 µM (active) |
| Nc1nonc1C(=O)N1CCN(C(=O)Nc2ccccc2)CC1 | 11.1% | – |
| Cn1c(=O)[nH]c(=O)c2c1nc(SCCO)n2Cc1ccc(Cl)cc1 | -28.4% | – |
| Cc1ccc(CN2CCC3(Cc4ccccc4CNC3=O)C2)cc1 (stereo unspecified) | – | 28.2 µM (active) |
| Cc1nn(CCc2nc(-c3ccccc3F)cs2)c2[nH]c(=O)cc(C(F)(F)F)c12 | – | 7.08 µM (active) |
| O=C(Nc1ccc2c(c1)OCO2)c1cc(=O)c(OCc2ccccc2F)co1 | 17.9% | – |
| O=C(CCNC(=O)N1CCN(C(=O)c2cc3ccccc3[nH]2)CC1)NCc1ccccn1 | 8.38% | – |
| COc1cc(C=CC(=O)O)ccc1O | -8.61% [at 57.4 µM] | – |
| CC(C)c1noc(C(C)Sc2nc(C3CC3)nc3ccccc23)n1 (stereo unspecified) | 7.22% | – |
| CC(=O)C1=C(O)C(=O)N(c2cccnc2)C1c1ccc([N+](=O)[O-])cc1 (stereo unspecified) | -19.4% | – |

| Structure (SMILES) | activity change, negative = inhibition | Potency |
| --- | --- | --- |
| O=C(c1ccc(F)c(F)c1)N1CCC([C@@H]2CNC[C@H]2CO)CC1 | 9.14% | – |
| CCCn1c(=O)c2c(C(F)(F)F)cc(-c3cccs3)nc2n(CCC)c1=O | -9.97% | – |
| Cc1oc2cc(OCC(=O)N3CCCCCC3)ccc2c(=O)c1-c1ccc(Cl)cc1 | 1.29% | – |
| CCOC(CNC(=O)c1ccc2c(c1)ncn2-c1cccc(C)c1)OCC | -11.6% | – |
| COC(=O)c1cc(C)nc2c1c(=O)n(Cc1cccc(Cl)c1)c(=O)n2-c1ccccc1 | -23.8% | – |
| N#CCCn1cc(C(=O)CN2C(=O)NC3(CCOc4ccccc43)C2=O)c2ccccc21 (stereo unspecified) | 5.98% | – |
| Cc1ccc(C(=O)N2CCC(c3nn(-c4ccccc4)c(=O)[nH]3)CC2)cc1 | 4.19% | – |
| O=C(c1ccccc1F)N1CCC(c2nn(-c3ccc(Cl)cc3)c(=O)[nH]2)CC1 | – | 31.6 µM (active) |
| Cc1ccc(CN2CCN(c3nc4ccccc4o3)CC2CCO)cc1 (stereo unspecified) | 15.7% | – |
| COc1ccc(C(=O)CSc2n[nH]c(N)n2)cc1 | 0% | – |
| S=C(NN=Cc1ccccn1)Nc1ccccn1 | – | 39.8 µM (active) |
| Cc1ccc(N2NC(=O)/C(=C/C=C/c3ccco3)C2=O)cc1C | – | 39.8 µM (active) |
| Cc1cc(C)nc(NS(=O)(=O)c2ccc(N/C=C\C(=O)c3cccs3)cc2)n1 | -7.72% | – |
| CCCCc1c/c(=N\O)oc2cc3occ(C)c3cc12 | – | 17.8 µM (active) |
| CC1(C(=O)NS(=O)(=O)C2CC2)CCCN(C(=O)CSc2ccccc2)C1 (stereo unspecified) | 2.48% | – |
| O=C1Cc2c(-c3ccc(Oc4ccccc4)cc3)n[nH]c2CN1CCc1ccncc1 | 14.1% [at 176 µM] | – |
| O=C(COc1ncnc2c(Cl)cc(Cl)cc12)Nc1cc(F)ccc1F | -2.36% | – |
| CC1(c2ccccc2)N(Cc2ccccc2F)C(=O)OC12CCN(Cc1c[nH]c3ccccc13)CC2 (stereo unspecified) | – | 28.2 µM (active) |
| O=C(CSc1ncnc2sccc12)c1ccc2c(c1)OCCCO2 | 11.2% | – |
| N#CC1(c2ccc(N)cc2)CCCC1 | 13.6% | – |
| CC(C)Oc1ccc(C(O)(CC[N+](C)(C)C)C2CCCCC2)cc1 (stereo unspecified) | – | 11.2 µM (active) |
| Cc1nn(-c2ccc(C(C)C)cc2)c(C)c1[C@@H]1C=C[C@@H](NC(=O)CC2(CC(=O)O)CCCC2)C1 | 9.29% | – |

| Structure (SMILES) | activity change, negative = inhibition | Potency |
| --- | --- | --- |
| O=C(NC(=O)c1ccccc1N1CCCCC1)Nc1ccc(Br)cc1 | 5.64% | – |
| COc1cccc(C(=O)N2CCc3nc(C4CC4)nc(-c4ccc(Cl)cc4)c3C2)c1 | – | 10 µM (active) |
| Cc1nn(-c2ccc(C(C)C)cc2)c(C)c1[C@@H]1C=C[C@@H](NC(=S)NCC(C)C)C1 | – | 56.2 µM (active) |
| Cc1cnc(-c2ccccc2)n1CCNC(=O)CCC1CCCC1 | 7.92% | – |
| Cc1ccc(-c2nc3ccccc3o2)cc1NC(=O)C1CC1 | -4.05% | – |
| CCC(=O)Nc1cccc(C(=O)OCc2cc(=O)n3nc(CC)sc3n2)c1 | -15.1% | – |
| CN(Cc1ccco1)c1cc(-c2ccccc2C(F)(F)F)ncn1 | -17.5% | – |
| CC(=O)Nc1cccc(C(=O)N2CCC3(CC2)NC(=O)N(c2cccc(Cl)c2)N3)c1 | – | 1.41 µM (active) |
| COc1ccc(C(=O)N(Cc2ccccc2)c2ccc(C)cc2)cc1S(=O)(=O)N1CCOCC1 | 1.7% | – |
| COc1ccc(C(=O)N/N=C2\CCS(=O)(=O)c3ccc(F)cc32)cc1OC | 11.9% | – |
| CCn1ncc(N2CCC(NC(=O)c3ccc(OC(C)C)cc3)CC2)cc1=O | 42.2% | – |
| COc1cccc(/C=C2\Oc3cc(OS(=O)(=O)c4ccc(C)cc4)ccc3C2=O)c1OC | 1.7% | – |
| COc1ccc(C(O)(C2CCCCC2)C(CN2CCCC2)c2ccccc2)cc1 (stereo unspecified) | 0% | – |
| COCc1nc(CCNC(=O)CCc2ccccc2)no1 | -2.64% | – |
| CNC(=O)c1ccc(NC(=O)CCn2c(=O)oc3cc(S(=O)(=O)N4CCCC4)ccc32)cc1 | – | 35.5 µM (active) |
| CCCn1nc(C(=O)Nc2sc3c(c2C(N)=O)CCC3)c2ccccc2c1=O | -4.24% | – |
| COc1ccc(C(=O)N2CCC([C@@H]3CNC[C@H]3CO)CC2)cc1OC | 42.4% | – |
| O=C(NC(=S)Nc1ccc(S(=O)(=O)Nc2ncccn2)cc1)c1cccc(Br)c1 | – | 20 µM (active) |
